Experimental data: PubChem BioAssay
Active and inactive are the calls of the source. No rule for the calls is given here.

Each molecule was assayed against Pantothenate synthetase (Mycobacterium tuberculosis (strain ATCC 25618 / H37Rv)) (UniProt P9WIL5) (assay: Recombinant Mtb pantothenate synthetase (PanC) inhibitors, coupled enzyme, confirmatory (AID 375;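 also: 0% = full reaction with vehicle and 100% = no enzyme background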)). Conditions: coupled enzyme assay; at 10 µM, stronger effect = higher value.
Sequence of Pantothenate synthetase (Mycobacterium tuberculosis (strain ATCC 25618 / H37Rv)) (P9WIL5 whole entry, looked up): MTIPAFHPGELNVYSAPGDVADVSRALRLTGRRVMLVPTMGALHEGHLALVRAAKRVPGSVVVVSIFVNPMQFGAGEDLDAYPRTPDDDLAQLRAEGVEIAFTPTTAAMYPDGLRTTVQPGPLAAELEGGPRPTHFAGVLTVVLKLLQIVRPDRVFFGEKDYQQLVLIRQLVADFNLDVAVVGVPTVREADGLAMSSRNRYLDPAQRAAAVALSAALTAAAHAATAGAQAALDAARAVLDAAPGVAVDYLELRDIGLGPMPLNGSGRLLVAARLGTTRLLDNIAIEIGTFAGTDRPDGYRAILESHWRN

| Compound | inhibition |
| --- | --- |
| CCN(CC)S(=O)(=O)c1ccc(NC(=O)c2cccc3c2C(=O)N(CCOC)C3)cc1 | 4% (inactive) |
| O=C(CN(C1CCCCC1)S(=O)(=O)c1ccccc1)NCc1cccnc1 | 0% (inactive) |
| O=S1(=O)N=C(Nc2nc3c(s2)CCCC3)c2ccccc21 | 4% (inactive) |
| CCOC(=O)C1=C(C)N=C2SCCC(=O)N2C1c1cc(Br)ccc1OC (stereo not drawn) | 5% (inactive) |
| Cc1nnc(SCc2ccccc2F)n1NCc1cccs1 | 3% (inactive) |
| O=C(NCc1ccco1)C1CC(=O)N(c2ccc(F)cc2)C1 (stereo not drawn) | 4% (inactive) |
| CCSc1oc(-c2cccs2)nc1S(=O)(=O)c1ccccc1 | 4% (inactive) |
| O=S(NCc1ccco1)C12CC3CC(CC(C3)C1)C2 (stereo not drawn) | 0% (inactive) |
| CCCCNS(=O)(=O)c1ccc(OC)c2ncccc12 | 3% (inactive) |
| CCCCCc1c(C)nc(SCC(=O)O)[nH]c1=O | 0% (inactive) |
| COc1ccccc1N1CCN(S(=O)(=O)CC23CCC(CC2=O)C3(C)C)CC1 (stereo not drawn) | 1% (inactive) |
| O=C(CSc1nc2ccccc2o1)Nc1ccccc1 | 0% (inactive) |
| CCC(=O)N(Cc1ccco1)c1nc(-c2cc(OC)ccc2OC)cs1 | 0% (inactive) |
| CC(CCc1ccccc1)NCc1ccncc1 (stereo not drawn) | 5% (inactive) |
| Cc1cc(C)c(NC2=NCC(=O)N2C2CCCCC2)c(C)c1 | 0% (inactive) |
| COc1ccccc1OCC(=O)NCC1CCCCC1 | 0% (inactive) |
| COc1ccc(-n2c(Cc3cccn3C)nnc2SCC(=O)NCC2CCCO2)cc1 (stereo not drawn) | 11% (inactive) |
| COc1ccc(Cc2nc(-c3ccc(Br)cc3)no2)cc1 | 7% (inactive) |
